# Most compounds without a hit are left out; they make up all but 5.2% or so of the library.
# Sfp inh: blocks B. subtilis Sfp PPTase activity | Q9F4F7 | Biochemical Sfp PPTase activity, qHTS | Potency, µM, without a hit: largest response in the series, negative = inhibition, actives largely listed as inhibitors | actives 3.5% (n = 310,000) | AID 1490;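 also: the enzyme is Sfp with the accession as filed and its product quenches rhodamine fluorescence; potency is read from the fitted curve at half-maximal effect; 0% = enzyme reaction without inhibitor and -100% = no enzyme wells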
#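 With Hepes-Na pH 7.6 buffer containing 10 mM MgCl2, Sfp (15 nM) modified BHQ-2-YbbR (12.5 uM) using rhodamine-CoA (5 uM). Two reads 30 minutes apart at 525/598 nm yielded each well's rate.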
# FBPA coupling cs: inhibits coupling enzyme system, counter-screen for aldolase hits; actives 0.67% (n = 290,000); coupling enzyme system counterscreen, AmpLite Red fluorescence; activity change, negative = inhibition, % at 58.2 µM, hits read low; in the data active = activity change below about -30%
#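 Coupling enzymes only (glyceraldehyde-3-phosphate) + compound, at 57.5 uM final, 10 min RT; add substrate/coupling/AmpLite Red mix, 20 min RT; fluorescence ex 525/em 598 nm. Actives flag coupling-system interference.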
# Tau fibril ThT: inhibitors of human tau fibril formation, thioflavin T binding. recombinant tau K18 P301L, heparin-induced fibrillization, ThT fluorescence. actives 2.1% (n = 270,000). P10636. Potency, µM (doses to about 57.4 µM), for inactives: at the highest dose activity, negative = inhibition, usual class: inhibitors; also: potency is read from the fitted curve at half-maximal effect; nearly all actives have a fitted effect of over 55% in size
# Target sequence (P10636 561-689 P618L limits assumed): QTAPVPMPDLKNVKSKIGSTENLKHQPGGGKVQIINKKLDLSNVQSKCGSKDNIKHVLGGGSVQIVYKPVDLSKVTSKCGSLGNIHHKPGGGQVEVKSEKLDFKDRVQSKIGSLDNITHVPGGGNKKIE
#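 Heparin-induced (20 uM) aggregation of recombinant human K18 P301L tau, 15 uM unlabeled with 0.24 uM labeled, pH 7 acetate buffer, 6 hr at 37 C with compound. Fibrils quantified by 30 uM ThT fluorescence after 1 hr ambient incubation.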
# Tau FP inhib: tau fibrillization inhibition (FP). P10636. K18 P301L tau heparin fibrillization, Alexa594 FP, 6 h. Potency, µM (doses to about 57.7 µM), without a hit: top-dose activity, negative = inhibition, most hits filed as inhibitors. actives 0.39% (n = 280,000). AID 1468; also: potency is read from the fitted curve at half-maximal effect; nearly all actives have a fitted effect of over 55% in size
#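 Human K18 P301L fragment (15 uM unlabeled plus 0.24 uM Alexa 594-labeled) in 100 mM sodium acetate pH 7 with compound, aggregation induced by 20 uM heparin for 6 hr at 37 C. ThT (30 uM) added for 1 hr, then Alexa 594 FP read.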
# Tau fluor counter: counter-screen for tau fibril formation inhibitors | tau K18 P301L (four-repeat tau fragment) Alexa594 fluorescence, heparin fibrillization | Potency, µM (top dose mostly 57.7 µM), for inactives: top-dose activity change, negative = decrease | actives 0.93% (n = 280,000) | AID 1463; also: potency is read from the fitted curve at half-maximal effect; nearly all actives have a fitted effect of over 55% in size
#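 Human K18 P301L tau (15 uM unlabeled plus 0.24 uM Alexa 594-labeled, final) in 100 mM sodium acetate pH 7 was mixed with compound and 20 uM heparin and incubated 6 hr at 37 C.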
# Active calls of the source: *; ? = inconclusive; · = no result given; [ ] = remark or other dose. Unless noted, calls follow the shape of the dose curve; as a rule, active = well fitted curve in the direction sought with a large enough effect; inconclusive = small, poorly fitted or top-dose-only effect, or another doubt; inactive = no such curve, though single readings can be large; an effect the other way counts as inactive or inconclusive. Unless noted, % is scaled to controls: 0 for no effect and ±100 for the full control effect.
SMILES,Sfp inh,FBPA coupling cs,Tau fibril ThT,Tau FP inhib,Tau fluor counter
CC(OC(=O)CCc1c[nH]c2ccccc12)C(=O)c1ccccc1 (stereo not given),6%,-5,?,5%,11µM*[quencher]
Oc1ccc2ccccc2c1/C=N/Nc1ccccc1,-14%,-26,18µM*,?,11µM*[quencher]
COc1ccc(-n2c(=O)c(C)nc3cncnc32)cc1,12%,-1,·,·,·
COc1ccc2nc(NC(=O)c3cc(=O)c4ccccc4o3)sc2c1,·,·,0.89µM*,-9%,-22%
CCC(C)(C)C1CCc2c(sc(NC(=O)C3c4ccccc4Oc4ccccc43)c2C(N)=O)C1 (stereo not given),·,·,6%,?,-2%
O=C(O)c1ccc(-n2cc(-c3cc4ccccc4oc3=O)[nH]c2=S)cc1,3.2µM*,-2,?,-4%,-13%
Cc1sc(NC(=O)c2cccs2)c(C(N)=O)c1C,40µM*,0,-19%,0%,-2%
O=S(=O)(c1ccc(F)cc1)N1CCC(n2c(C(F)(F)F)nc3cccnc32)CC1,·,·,3%,-3%,-5%
Fc1ccc(-c2csc(-c3ccncc3)n2)cc1,8%,2,-1%,-6%,-5%
CC1CCCCN1C(=O)CSc1nc2ccccc2nc1Cc1ccc(Cl)cc1 (stereo not given),·,·,-13%,-6%,-15%
CN(CCc1ccccn1)C(=O)CC1C(=O)NCCN1Cc1ccc(-c2ccccc2)cc1 (stereo not given),50µM*,-19,?,-4%,-11%
COc1cc(/C=C(\C#N)C(=O)Nc2ccc(C)cc2)ccc1OCc1cc(=O)n2nc(C)sc2n1,·,·,?,5%,4%
Cc1ccc(-c2nn(-c3ccccc3)cc2C(=O)Nc2ccc(C(=O)O)cc2)cc1,5%,0,11%,3%,-10%
Brc1ccc(-c2nn3c(-c4ccccn4)nnc3s2)o1,8.9µM*,-3,?,-3%,-4%
N#CC1=C(S)N(c2ccc(F)cc2)C(c2ccco2)NC1=O (stereo not given),22µM*,5,40µM*,?,-16%
CNS(=O)(=O)c1cn(CC(=O)N2CCN(c3cccc(Cl)c3)CC2)cc1S(=O)(=O)NC,·,·,-4%,-5%,-6%
C#CCOCCOCCOCCNc1nc(N2CCN(C(=O)[C@H](Cc3cc4ccccc4[nH]3)n3cc([C@@H](N)CC(C)C)nn3)CC2)nc(N2CCN(C(=O)[C@H](Cc3cc4ccccc4[nH]3)n3cc([C@@H](N)CC(C)C)nn3)CC2)n1,16µM*,-6,?,?,-14%
CCN1C(=O)CC(Sc2ccccc2C(=O)O)C1=O (stereo not given),7%,0,-10%,-1%,-9%
CCCCc1nc2c(c3c1C[C@H](C)OC3)CN(C(=O)NCc1ccco1)CC2,3%,-1,-12%[11.5 µM],0%[11.6 µM],-15%[11.6 µM]
CC(C)c1ccc(/C=N/Nc2ccc(C(=O)O)cc2)cc1,1%,6,?,8%,-13%
COc1ccc(C[C@H]2CN3C(=NC[C@@H]3Cc3ccccc3)N2CCNC(=O)c2ccc(C)c(Br)c2)cc1,32µM*,3,?,0%,-4%
Nc1nc(-c2ccc3c(c2)OCCO3)cs1,-22%,-1,?,?,-26%
Cc1ccc(-c2ccc(CCC(=O)O)n2CC(=O)O)cc1,71µM*,11,5%,0%,3%
CCN(CC)c1ccc(/C=N\NC(=O)c2cccc3cc[nH]c23)cc1,5%,0,6.3µM*,-4%,14µM*[quencher]
O=[N+]([O-])c1ccccc1N/N=C/c1cc2ccccc2nc1Cl,8%,2,2.2µM*,6%,-29%
SMILES,Sfp inh,FBPA coupling cs,Tau fibril ThT,Tau FP inhib,Tau fluor counter
O=C(COc1ccc(Cl)cc1)Nc1cnn(Cc2c(Cl)cccc2Cl)c1,-6%,3,-5%,-14%,-20%
OC[C@@H](O)[C@H](O)C(/C=N/Nc1ccccc1)=N\Nc1ccccc1,?,-6,28µM*,-13%,?
COc1cc2nc(N3CCN(C(=O)[C@@H]4COc5ccccc5O4)CC3)nc(N)c2cc1OC,45%,-1,·,·,·
CNc1nc(Nc2ccc(C)c(Cl)c2)c2cnn(C)c2n1,2%,-5,·,·,·
COc1ccc(/C=N/NC(=S)Nc2ccccc2[N+](=O)[O-])cc1O,-6%,-1,4.5µM*,-5%,16µM*[quencher]
CC(=O)Nc1ccc(-c2csc(NNC(=O)c3ccccc3)n2)cc1,18µM*,5,6%,-3%,1%
CCOc1ccc2cc(C3CC(c4ccco4)=NN3S(C)(=O)=O)c(=O)[nH]c2c1 (stereo not given),22µM*,-6,·,2%,-6%
CCOP(=O)(OCC)C(=Cc1cc(C(C)(C)C)c(O)c(C(C)(C)C)c1)P(=O)(OCC)OCC,-10%,2,·,·,·
COc1ccc(N=N/C(C(C)=O)=C(/C)O)cc1,14%,2,16µM*,2%,-13%
Cc1ccc(C)c(S(=O)(=O)c2nnn3c2nc(Nc2ccc(F)c(Cl)c2)c2sccc23)c1,·,·,?,14µM*,?
CCOC(=O)N1CCC(NC(=O)c2c(C)nn(-c3cccc(C)c3)c2-n2cccc2)CC1,·,·,-7%,4%,-2%
CC(=O)Nc1sc2c(c1C(N)=O)CCCC2,30%,-1,-8%,-1%,-5%
Cc1ccc(CNc2nc3ccccc3n2C)cc1,-1%,2,·,·,·
Cc1sc2c(c1C)c(=O)n(-c1cccc(C(F)(F)F)c1)c(=O)n2Cc1ccccc1C#N,·,·,12%,-9%,5%
Cc1ccc(C)c(-n2c(N)c(C(N)=O)sc2=S)c1,-2%,-1,-4%,-6%,-16%
CN(/N=C/c1cc([N+](=O)[O-])ccc1O)c1ccccc1,-4%,1,?,1%,-20%
Cc1ccc(S(=O)(=O)C(CNC(=O)C(=O)NCCc2ccccc2)c2cccs2)cc1 (stereo not given),·,·,-5%,8%,-14%
CCc1[nH]c(=O)[nH]c1C(C)S(=O)(=O)c1ccc(C)cc1 (stereo not given),20µM*,3,?,?,-19%

# Source: PubChem BioAssay (National Center for Advancing Translational Sciences (NCATS))
